Screening data as filed in PubChem BioAssay.
USP17 inh: inhibitors of human USP17 deubiquitinase; Ubiquitin carboxyl-terminal hydrolase 17-like protein 5 (Homo sapiens), A8MUK1; purified USP17, Ub-rhodamine cleavage fluorescence, 3 h; inhibition, % at 50 µM; 47,000 tested, 6.5% active; AID 1645855, 2021
Target sequence (A8MUK1 whole entry, looked up): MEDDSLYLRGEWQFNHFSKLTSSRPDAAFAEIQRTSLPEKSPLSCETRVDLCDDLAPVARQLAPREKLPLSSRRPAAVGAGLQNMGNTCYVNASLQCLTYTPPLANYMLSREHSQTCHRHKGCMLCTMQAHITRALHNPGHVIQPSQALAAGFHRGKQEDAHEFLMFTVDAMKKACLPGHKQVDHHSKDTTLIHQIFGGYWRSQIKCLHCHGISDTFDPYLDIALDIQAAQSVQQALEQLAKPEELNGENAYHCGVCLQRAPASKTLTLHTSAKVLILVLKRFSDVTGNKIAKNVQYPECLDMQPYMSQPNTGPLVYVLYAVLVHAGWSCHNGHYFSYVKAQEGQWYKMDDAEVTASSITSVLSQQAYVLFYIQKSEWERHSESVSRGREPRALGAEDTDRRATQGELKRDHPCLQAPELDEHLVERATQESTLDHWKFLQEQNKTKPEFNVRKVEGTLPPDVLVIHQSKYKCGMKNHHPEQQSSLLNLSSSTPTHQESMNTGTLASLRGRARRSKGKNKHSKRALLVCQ
USP28 block: inhibitors of human USP28 deubiquitinase. Ubiquitin carboxyl-terminal hydrolase 28 (Homo sapiens), Q96RU2. purified USP28, Ub-rhodamine cleavage fluorescence, 30 min. inhibition, % at 25 µM. 47,000 tested, 3% active. AID 1645857, 2021
OTUD3 block: inhibitors of human OTUD3 deubiquitinase | OTU domain-containing protein 3 (Homo sapiens), Q5T2D3 | purified OTUD3, Ub-rhodamine fluorescence, 2 h | inhibition, % at 25 µM | 47,000 tested, 0.7% active
USP30 inh: inhibitors of human USP30 deubiquitinase. 47,000 tested, 5.3% active. inhibition, % at 25 µM. purified USP30, Ub-rhodamine cleavage fluorescence
The depositor's hits bear a star; · = no result shown. Rows were chosen to be rich in hits. Some 12% of all compounds tested hit in one or more screens of this group. No stated cut-off is given here; in the data, active means inhibition above about 30%; inactive means the rest.

SMILES	USP17 inh	USP28 block	OTUD3 block	USP30 inh
COc1cccc(N2CC(C(=O)N3CCc4[nH]c5ccccc5c4C3)CC2=O)c1 (stereo not drawn)	-21	-34	-25	-93
OCC1CSC(c2ccccc2O)=N1 (stereo not drawn)	30*	10	8	27
CCCn1c(=O)[nH]c2c(C(=O)N3CCCCC3)snc2c1=O	-5	-6	-8	2
O=C(COc1cccc2c1CCN(Cc1cccnc1)C2=O)Nc1ccc2c(c1)OCCO2	59*	90*	-5	5
Cc1ccc(C)c(CN2C(=O)c3ccccc3S(=O)c3ccc(C(=O)N4CCN(c5ccccn5)CC4)cc32)c1 (stereo not drawn)	18	24	7	39*
COc1ccc(C(=O)CCN2CCOCC2)cc1[N+](=O)[O-]	-2	2	36*	28
O=C(COc1ccccc1)N1CCC2(CC1)NC(=O)N(Cc1ccc(Cl)cc1)C2=O	·	-14	-17	-18
CCN(CC)c1ncc2c(n1)CCC(C(=O)NC(C)c1ccccn1)C2 (stereo not drawn)	-8	-13	-2	-30
Cn1c2ccc(F)cc2c2ncn(Cc3cccnc3)c(=O)c21	-1	9	6	31*
COC(=O)c1c(NC(=O)c2ccc(Cl)s2)sc(C)c1C	18	22	18	13
CC1CC2OC2/C=C/C(O)CC(=O)O1 (stereo not drawn)	5	4	6	7
CCOc1ccc(S(=O)(=O)N(CC(=O)NCc2ccccc2C)c2ccccc2)cc1	45*	15	7	26
COc1cc(OC)cc(-c2nc(-c3nnn(Cc4ccccc4)c3C)no2)c1	5	16	7	6
COc1ccccc1N1CCn2c(nc3cc(NS(C)(=O)=O)ccc32)C1	40*	0	0	8
COc1cc(OC)cc(-n2c(=O)c3sccc3n(CC(=O)c3ccc(Cl)cc3)c2=O)c1	35*	11	9	30*
COc1ccc(CNC(=O)CCCc2nnc3c(=O)n(-c4cc(C)cc(C)c4)ccn23)cc1	39*	9	24	-1
COc1ccc(Cn2nnc(C(=O)N3CCSCC3)c2-n2cccc2)cc1	33*	20	4	-41
O=[N+]([O-])c1ccc2c(c1)nc1n2CCN(Cc2ccco2)C1	61*	43*	22	42*
CC(C)CN1CCC2(CC1)CN(S(=O)(=O)Cc1ccccc1)C2	6	5	14	19
Cc1ccc(S(=O)(=O)N2CCC3(CC2)NC(=O)c2ccccc2N3)c(C)c1	62*	3	1	-5
Cc1nnc(NC(=O)C(=O)c2cc(C)n(-c3ccc(Cl)cc3)c2C)s1	43*	25	7	-42
O=C(O)CC1SC(c2ccc3c(c2)OCO3)=NC1=O (stereo not drawn)	-58	-9	4	-41
CC1CC(=O)Nc2ccccc2N1S(=O)(=O)c1ccc(C#N)cc1 (stereo not drawn)	2	21	9	55*
CC(NC(=O)c1ccccc1)c1nc2ccccc2n1CC(=O)Nc1ccc(C#N)cc1 (stereo not drawn)	7	0	0	-1
Cc1ccccc1-c1nc2c3c(C)c(C)n(-c4cccnc4)c3ncn2n1	3	9	6	10
SMILES	USP17 inh	USP28 block	OTUD3 block	USP30 inh
Cc1nc2nnnn2c(C)c1C/C=C/c1ccccc1	-24	·	-8	·
COc1ccc(S(=O)(=O)Nc2ccc3nc(NC(C)=O)sc3c2)cc1OC	0	-4	-9	-9
COc1ccc(/C=C(\NC(=O)c2ccc(Br)cc2)C(=O)NCCc2c(C)[nH]c3ccccc23)cc1	3	-12	4	34*
CN1CCCc2cc(C(=O)N3CCN(c4ccccc4F)CC3)sc21	-9	4	-8	-21
CCOc1ccc(C2C3=C(CCCC3=O)Nc3nc4ccccc4n32)cc1OC (stereo not drawn)	-1	4	-6	-3
Cc1cccc(CN2C(=O)N(Cc3ccccc3)S(=O)(=O)c3ccccc32)c1	7	15	17	34*
CC1(C)OC2=C(C(=O)c3cc(O)cc(O)c3C2=O)c2cc(CO)c(O)cc21	82*	27	21	0
CCOC(=O)c1cccc(NC(=O)c2ccc(S(=O)(=O)N3CCN(C)CC3)cc2)c1	·	31*	-1	-2
Cc1c(C(=O)Nc2ccc(-c3nnc4n3CCCCC4)cc2)oc2c1ccc1ccccc12	-3	68*	0	-12
CCOC(=O)c1cccc(NC(=O)Nc2cccn3nc(C)nc23)c1	-14	83*	-4	14
CCOc1cc2[nH]c(=O)n(Cc3cccnc3)c(=O)c2cc1OCC	17	7	11	33*
CN(C)C1CCN(C(=O)c2cnc(-c3noc4ccccc34)s2)CC1	-17	6	8	12
O=C(CCc1nc(-c2cccnc2)no1)Nc1cccc(Cl)c1	-12	0	-7	-6
CCn1cc(S(=O)(=O)Nc2cnn(Cc3ccccc3C)c2)cn1	8	3	2	-5
CN1CCN(C2(CNC(=O)COc3ccc(F)cc3)CCCCC2)CC1	0	-3	3	-5
Cc1ccc(C(=O)Nc2ccc3c(c2)C(=O)N(C)c2ccccc2O3)cc1C	4	55*	8	11
O=C(NCc1nnc2ccccn12)c1ccc(C(F)(F)F)cc1	-2	6	0	5
O=c1cc(-c2ccc(O)c(O)c2)oc2cc(O)cc(O)c12	99*	99*	101*	101*
COc1ccc(NC(=O)COc2ccccc2-c2nnc(-c3ccccc3)o2)cc1	35*	8	4	33*
Cc1cc(NCC(=O)Nc2ccc(Cl)cc2)n2nc(-c3cccnc3)nc2n1	12	22	15	38*
C=C(NC(=O)C(=C)NC(=O)C(=C)NC(=O)C(=C)NC(=O)c1ccc2c(n1)-c1coc(n1)C(=C)NC(=O)C(=C)NC(=O)c1csc(n1)C(C)NC(=O)c1csc(n1)CNC(=O)c1coc(n1)C(CSC)NC(=O)C(C(C)O)NC(=O)c1csc-2n1)C(=O)O (stereo not drawn)	-39	-50	-28	-314
N#Cc1c(-c2ccccc2Cl)c2c([nH]c1=O)-c1ccccc1CC2	10	0	-9	-8
CCC1=C(c2ccc(C)cc2)S(=O)(=O)NC1=NCC(=O)NCCC1=CCCCC1	-5	1	5	0
COc1ccc2nc(NC(=O)CCCOc3ccc(C(C)=O)cc3)sc2c1	-5	2	-11	-37
c1ccc(-n2nnc(-c3noc(-c4cccnc4)n3)c2-c2ccncc2)cc1	16	11	9	54*
COc1ccc(Cn2c(SCC(=O)Nc3cc(C)[nH]n3)nc3nccnc3c2=O)cc1	48*	17	7	49*
CCN1CCN(c2cc(-n3ccnc3C)n3nccc3n2)CC1	-25	-17	-11	-70
CC1=C(c2ccccc2)S(=O)(=O)N(CC(=O)Nc2cccc(Cl)c2)C1=O	30*	26	26	35*
